In the library only some 19% were active in any assay of this set; here they are far more common.
Pf growth 48h: inhibits P. falciparum growth in the first generation, 48 h | AID 504832 | P. falciparum luciferase growth in erythrocytes, 48 h | hit rate 5.9% among 310,000 | Potency, µM (top dose mostly 28.7 µM), without a hit: top-dose activity change, negative = inhibition, hits mostly inhibitors; note: potency is the fitted concentration of half-maximal effect; % is set by controls: 0 for no effect and ±100 for the full control effect
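Luminescence readout; reporter = integrated firefly luciferase in P. falciparum. RBC culture at 2% hematocrit, 0.1% parasitemia final, 37 C/5% CO2; decreased signal taken as growth inhibition.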
LASV entry inh: inhibitors of Lassa virus binding or cell entry. hit rate 1.2% among 300,000. AID 540256. Lassa virus pseudotype entry inhibition, cell reporter. Potency, µM (top dose mostly 37.9 µM), for the others: at the top dose activity change, negative = inhibition, usual class: inhibitors; calls by dose curve; tested in HEK293 cells; note: potency is the fitted concentration of half-maximal effect; % is set by controls: 0 for no effect and ±100 for the full control effect; nearly all actives have a fitted effect of over 50% in size
MARV entry inh: blocks Marburg virus binding to or entry into cells; Potency, µM (top dose mostly 37.8 µM), for inactives: top-dose activity change, negative = inhibition, usual class: inhibitors; AID 540276; Marburg virus pseudotyped entry inhibition, cell reporter; hit rate 1.8% among 300,000; calls by dose curve; tested in HEK293 cells; note: potency is the fitted concentration of half-maximal effect; % is set by controls: 0 for no effect and ±100 for the full control effect
Pf growth 96h: P. falciparum growth inhibition at 96 hour, primary screen for plastid delayed-death inhibitors | P. falciparum luciferase reporter growth, 96 h | hit rate 6.9% among 320,000 | Potency, µM (highest dose often 28.7 µM), without a hit: top-dose activity change, negative = inhibition, actives largely listed as inhibitors | AID 504834; note: potency is the fitted concentration of half-maximal effect; % is set by controls: 0 for no effect and ±100 for the full control effect
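Erythrocytes infected with luciferase-expressing P. falciparum were dispensed at 2% hematocrit and 0.05% parasitemia (final), then incubated with compounds 96 hours at 37 C in 5% CO2. Luminescence after detection reagent addition reported growth.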
Shiga toxin inh: blocks Shiga toxin action in Vero cells; Vero cells, Shiga toxin protein synthesis inhibition reporter; inhibition, % at 38.7 µM; hit rate 9.2% among 290,000; in the data active = inhibition mostly above about 28%, no sharp cut-off; inactive = mostly below about 43%; note: 0% is about no effect
CHX counter: counter-screen for Shiga toxin inhibitors: cycloheximide protein synthesis inhibition; cell reporter, cycloheximide protein synthesis inhibition counterscreen; max response, %; hit rate 12% among 300,000; AID 2314; in the data active = max response mostly above about 13%, no sharp cut-off; inactive = mostly below about 14%; note: read at 38.3 µM for the half of the compounds with a filed dose; 0% is about no effect
Numbers without * were called inactive; i = inactive; u = inconclusive; x = no result shown; [ ] = remark or other dose. Unless noted, calls come from the whole dose curve; as a rule, active = well fitted inhibition curve with a large enough effect; inconclusive = small, poorly fitted or top-dose-only effect, or another doubt; inactive = no such curve, though single readings can be large or run the other way.

SMILES	Pf growth 48h	LASV entry inh	MARV entry inh	Pf growth 96h	Shiga toxin inh	CHX counter
C/C(=N\NC(=S)NCCc1ccccc1)c1ccc(C)cc1	-18%	u	16µM*	-10%	-2	11
Cc1ccccc1-c1ccc(C=Nc2c(C)n(C)n(-c3ccccc3)c2=O)o1	48%	2%	-16%	-16%	3	9
Cc1cc(/C=C2\C(=N)N3C(SCc4ccccc4)=NSC3=NC2=O)c(C)n1Cc1ccccc1	x	11%	12%	21%	-13	-4
O=C(N/N=C/c1coc2ccccc2c1=O)c1cn(-c2ccccc2)nc1-c1ccc(F)cc1	15%	9%	u	-1%	-7	-2
COc1cccc(C(C(=O)NC2CCCC2)N(Cc2ccc(C)cc2)C(=O)c2ccco2)c1OC (stereo not given)	u	u	u	-22%	18	-3
CCCCn1c(O)c(N=Nc2ccccc2O)c2ccccc21	6.6µM*	x	x	42%	x	x
CCC(C)(C)n1nnnc1C(c1cccs1)N1CC=C(c2ccc(F)cc2)CC1 (stereo not given)	7.4µM*	u	15µM*	u	-13	-5
Cc1nn(-c2ccccc2)c(Cl)c1/C=N/NC(N)=O	102%	3%	3%[14.2 µM]	61%	33*	27*
O=C(NCc1nc2ccccc2[nH]1)C1=C[C@@H](C2CCCCC2)C[C@@H](OCc2ccc(CO)cc2)O1	u	x	x	u	46*	11
COc1ccc(N(C)S(=O)(=O)c2cccc(C(=O)NCC(c3ccco3)N3CCCC3)c2)cc1 (stereo not given)	9.3µM*	-27%	-29%	u	x	x
O=C(CSc1nnc2c(n1)[nH]c1ccc(F)cc12)NC1CC1	21%	u	9%[46.1 µM]	3.3µM*	14	-4
COc1nnc(OC)c2ccccc12	-6%	17%	25%	0.47µM*	14	-4
Cc1cc(C)cc(NC(=O)c2oc3ccccc3c2COc2ccccc2)c1	u	-6%	u	-102%	33	-2
CC(C)c1ccc(NC(=O)c2ccc3oc(=O)c(S(=O)(=O)c4ccc(F)cc4)cc3c2)cc1	x	26%[46.1 µM]	u	x	x	x
COc1ccc(NC(=O)C2CCN(C(=O)N3CCOc4ccccc43)CC2)cc1	x	-23%[46.1 µM]	x	x	x	x
O=C(N/N=C/c1c(-c2ccccc2)[nH]c2ccccc12)c1cccnc1	u	x	x	u	65*	27*
CN(c1ccc(C(=O)O)cc1)S(=O)(=O)c1ccccc1	27%	19%	0%	9.3µM*	-1	1
CC(=O)n1nc(-c2ccccc2)nc1NCc1cccs1	24%	21%	5%	u	30	25*
O=C(NCCCN1CCC(Cc2ccccc2)CC1)c1ccc2nc(N3CCOCC3)sc2c1	10µM*	x	x	u	-3	-1
O=C(Nc1ccc2c(c1)OCO2)N1CCN(Cc2ccco2)CC1	u	u	u	4%	12	13*
COC(=O)C(NC(=O)c1ccco1)(Nc1nc(C)cs1)C(F)(F)F (stereo not given)	9%	5%	3%	30%	-9	1
COc1ccc(NC(=S)Nc2ccccc2OC)c(OC)c1	6%	5%[46.1 µM]	11%[46.1 µM]	16%	4	7
CCOC(=O)N1CCN(C(=O)C2CCN(S(=O)(=O)c3cc(C)ccc3OC)CC2)CC1	-1%[5.75 µM]	10%[46.1 µM]	-1%[46.1 µM]	0%	-12	-3
O=C(CSc1nc2ccccc2o1)Nc1nccs1	118%	14%[46.1 µM]	u	u	31	28*
CC1CCCC(C)N1CC(O)COCc1ccccc1 (stereo not given)	17%	-29%[46.1 µM]	6.3µM*	16%	-3	-1
SMILES	Pf growth 48h	LASV entry inh	MARV entry inh	Pf growth 96h	Shiga toxin inh	CHX counter
CCn1c(CC(C)C)n[nH]c1=S	38%	-6%	13%	28%	-13	1
CN1CC(c2ccccc2)C(c2ccc(Cl)cc2)=N1 (stereo not given)	u	-1%	-21%	u	-7	3
Cc1cc(C)nc(-n2nc(C)c3c(C(F)(F)F)cc(=O)[nH]c32)n1	17%	0%	14%	19%[5.75 µM]	-8	-2
Cc1ccc(C2CC(c3ccc(Br)cc3)=NN2C(=O)CSC2=NN3CCCC(=O)N=C3S2)cc1 (stereo not given)	12µM*	x	x	14%	10	1
Cn1cc(C(=O)C(=O)N2CCOCC2)c2ccccc21	17%	x	x	u	-2	-4
O=[N+]([O-])c1ccc(C23CC4CC(CC(O)(C4)C2)C3)cc1	122%	x	x	82%	63*	39*
